Shown are actives, neighbours in structure and some others; about 6.9% of the full set was active somewhere.
SW480 rereplic: inducers of DNA re-replication in SW480 colon cancer cells; 1.8% of 340,000 active; Potency, µM (titrated, usually from 46.1 µM), for the others: at the highest dose re-replication activation, hits mostly activators; SW480 DNA re-replication, Hoechst DNA content imaging, 48 h; note: potency is the fitted concentration of half-maximal effect; % of control where 0% means no effect; nearly all actives have a fitted effect of over 55% in size
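DNA re-replication was detected as more nuclei of elevated Hoechst intensity after 48 hr exposure to compound (23 nL pinned per well of 250 cells).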
Vif-A3F inh: blocks the Vif interaction with APOBEC3F; HeLa A3F-eYFP + Vif (tagged APOBEC3F with the HIV-1 protein that degrades it), YFP fluorescence increase; Potency, µM (series often up to 46.1 µM), without a hit: top-dose activity, negative = active; 0.2% of 390,000 active; note: potency is the fitted concentration of half-maximal effect; % of control where 0% means no effect; nearly all actives have a fitted effect of over 65% in size
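HeLa cells stably expressing A3F-eYFP plus Vif, plated and incubated overnight at 37 deg C, then exposed to compounds overnight at 37 deg C. Blocked degradation read as raised yellow fluorescence (Ex 488/Em 500-530).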
MCF10A rereplic: DNA re-replication induction in MCF 10a cells; MCF 10A DNA re-replication, Hoechst nuclear intensity, 48 h; Potency, µM (top dose mostly 46.1 µM), without a hit: at the highest dose activity, positive = re-replication, hits mostly activators; 2.9% of 350,000 active; note: potency is the fitted concentration of half-maximal effect; % of control where 0% means no effect; nearly all actives have a fitted effect of over 50% in size
IL-1B inflam inh: blocks inflammasome-driven IL-1 beta release; THP-1 LPS/ATP IL-1B secretion, AlphaLISA, 16 h; active compounds read low; activity change, % at 57.5 µM; 4.7% of 360,000 active; AID 743279; in the data active = activity change below about -50%; inconclusive = mostly about -30% to -49%; note: % is set by controls: 0 for no effect and ±100 for the full control effect
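THP-1 cells pretreated 1 hr with compounds (up to 57.5 uM final), then stimulated with LPS (250 ng/mL final) plus ATP (1.25 mM final); secreted IL-1B measured by AlphaLISA after 16 hr, decreased signal indicating inhibition.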
Giardia killer: kills Giardia lamblia; Giardia lamblia trophozoite viability; activity change, % at 7.66 µM, hits read low; 0.15% of 340,000 active; AID 540267; in the data active = activity change below about -80%; inconclusive = between about -30% and that limit;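 note: parasites exposed to compound for two days anaerobically before the ATP read; % is set by controls: 0 for no effect and ±100 for the full control effect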
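ATP-content bioluminescence gauges trophozoite survival. Cells (100/well) receive compound and incubate anaerobically for 48 hrs at 37 deg C; detection reagent follows for 15-30 min at room temperature.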
Vif-A3G inh: blocks the Vif interaction with human APOBEC3G; Potency, µM (titrated, usually from 46.1 µM), without a hit: at the top dose activity, negative = active, hits mostly inhibitors; Q9HC16; 0.076% of 410,000 active; AID 602310; HeLa A3G-eYFP + Vif (tagged APOBEC3G with the HIV-1 protein that degrades it), YFP fluorescence, overnight; note: potency is the fitted concentration of half-maximal effect; % is set by controls: 0 for no effect and ±100 for the full control effect; nearly all actives have a fitted effect of over 60% in size
Target sequence (Q9HC16 whole entry, looked up): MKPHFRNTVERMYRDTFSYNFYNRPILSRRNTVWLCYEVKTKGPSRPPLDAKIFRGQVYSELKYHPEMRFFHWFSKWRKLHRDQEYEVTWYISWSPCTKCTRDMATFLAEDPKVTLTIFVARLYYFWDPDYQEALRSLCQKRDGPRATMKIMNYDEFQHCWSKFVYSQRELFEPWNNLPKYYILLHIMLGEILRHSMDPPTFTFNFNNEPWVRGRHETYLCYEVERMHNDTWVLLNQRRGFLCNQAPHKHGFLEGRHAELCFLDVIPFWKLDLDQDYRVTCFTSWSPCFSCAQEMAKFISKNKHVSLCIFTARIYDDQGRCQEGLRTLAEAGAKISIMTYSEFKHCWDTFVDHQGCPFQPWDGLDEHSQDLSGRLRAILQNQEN
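Read-out is eYFP fluorescence (Ex 488/Em 500-530) from Vif-expressing HeLa A3G-eYFP cells; more signal means A3G escaped Vif-mediated degradation. Cells plated overnight, compound pinned in, incubated overnight at 37 deg C.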
Starred values were filed as active, the others as inactive; ? = inconclusive; nt = not tested or not shown; [ ] = dose if it differs, or a comment. Unless noted, calls come from the whole dose curve; as a rule, active = well fitted curve in the direction sought with a large enough effect; inconclusive = small, poorly fitted or top-dose-only effect, or another doubt; inactive = no such curve, though single readings can be large; an effect the other way counts as inactive or inconclusive.

SMILES	SW480 rereplic	Vif-A3F inh	MCF10A rereplic	IL-1B inflam inh	Giardia killer	Vif-A3G inh
CCCCCCCCCS(=O)(=O)Nc1cc(C)ccn1	-2.5%	-0.7%	?	13.3	-19.3	-0.5%
N#CC(C#N)=C1C=CC=CN1/C(=C\c1ccco1)C(=O)c1ccc(-c2ccccc2)cc1	nt	7.3%	3.26µM*	-66.8*	-17.5	-30.5%
Cc1cnc2ccc3ccccc3c2c1C	nt	nt	nt	nt	nt	1.9%
O=C(c1cc2ccccc2o1)N1CCN=C1SCc1cccnc1	-8.1%	6.3%	0.4%	-58.2*	17.8	-9.2%
C=C1C(=O)[C@@]23[C@H](O)C[C@@H]4C(C)(C)CC[C@H](O)[C@@]4(C)[C@@H]2CC[C@@H]1[C@H]3O	?	1.8%	0.517µM*	?	-11.4	?
O=C(CCc1nc(-c2ccccc2F)no1)Nc1cccc(C(F)(F)F)c1	nt	3.1%	nt	nt	nt	4.8%
O=C(CCc1c[nH]c2ccccc12)Nc1ncccc1O	-5.8%	-7.7%	0.3%	15.6	-2.7	-9.3%
CCc1nc(Nc2ccncc2)c2oc3ccccc3c2n1	18.4µM*	-6.4%	?	-59.5*	5.6	6.1%
CN1CCN(c2ccc(NC(=O)COc3ccc4ccccc4c3)cc2)CC1	?	-19.0%	16.4µM*	7.8	10.6	13.4%
COc1cccc(-c2ccc3ncnc(NCc4ccc5c(c4)OCO5)c3c2)c1	-30.6%[9.22 µM]	-1.2%	16.4µM*	nt	?	0.6%
CCC(CC)COC(=O)C1=C(C)NC(=O)NC1c1ccc2c(c1)OCO2 (centres undefined)	-1.7%	-19.0%	0.3%	-79.3*	-24.1	-6.2%
C=CCNc1sc(C(=O)c2ccc(C)cc2)c(N)c1C#N	2.8%	?	?	-25.1	0.3	-18.5%
COc1ccc2cc(CNc3ccccc3)c(=O)n(CC(=O)Nc3ccc(C)cc3C)c2c1	nt	6.3%	nt	nt	nt	-2.8%
Cc1ccc(S(=O)(=O)N2CCN(c3nc(-c4cccs4)nc4nc[nH]c34)CC2)cc1	nt	nt	nt	nt	7.6	nt
COc1ccc(N2CCN(C(c3cccs3)c3nnnn3C3CCCC3)CC2)cc1 (centres undefined)	2.0%	1.7%	20.5%	-13.7	-10.3	0.7%
CCOC(=S)SSC(=S)OCC	-5.0%	nt	-5.1%	nt	nt	nt
CCc1noc(C)c1C(=O)Nc1nc(-c2ccc(OC)cc2)cs1	18.4µM*	-3.6%	24.6%	32.2	5.2	-0.7%
CCCOc1ccc(NC(=O)CC2C(=O)N(c3ccccc3)C(=O)N2CCC(C)C)cc1 (centres undefined)	nt	1.8%	nt	nt	nt	1.5%
CCN(CC)CCOc1ccc(Cc2ccccc2)cc1	-0.6%	nt	23.7µM*	nt	nt	nt
CCc1c(C)c2cc3c(c(C)c2oc1=O)OCN(CCc1ccccc1F)C3	nt	0.8%	nt	nt	nt	2.9%
COc1ccc(OCC(O)CNCCOc2ccccc2OC)c(C(C)(C)C)c1 (centres undefined)	151.5%	-8.2%	?	-72.6*	13.1	-18.0%
O=C(COC(=O)c1ccc(NS(=O)(=O)c2cccs2)cc1O)NCc1ccccc1	7.31µM*	-8.5%	2.31µM*	40.1	-2.8	?
Cc1ccccc1NC(=O)c1c(C)oc2ccc(O)c(CN3CCOCC3)c12	nt	1.2%	nt	nt	nt	5.5%
O=C(NCC1CCCO1)c1c[nH]c2ccc(S(=O)(=O)Nc3cccc(C(F)(F)F)c3)cc2c1=O (centres undefined)	nt	0.6%	nt	nt	nt	-0.1%
CCc1cc2c(=O)c(-c3ccc4c(c3)OCCO4)coc2cc1OS(C)(=O)=O	9.2µM*	-3.3%	10.9%	-86.6*	-2.9	-19.9%
SMILES	SW480 rereplic	Vif-A3F inh	MCF10A rereplic	IL-1B inflam inh	Giardia killer	Vif-A3G inh
Cc1cc(C)nc(Sc2ccc(C=O)cc2[N+](=O)[O-])n1	-6.9%	4.0%	0.0%	4.7	0.6	-9.3%
O=C(C(=O)N(Cc1ccccc1)Cc1ccccc1)c1c(-c2ccccc2)[nH]c2ccccc12	18.4µM*	3.1%	15.4%	?	?	-3.8%
CCCOc1ccc(-c2c(C(=O)N/N=C/c3ccncc3)nnn2-c2nonc2N)cc1	-6.1%	2.3%	8.9%	-53.8*	-8.5	-1.9%
Cc1cccc(NC(=O)C2CCCN(S(=O)(=O)c3c(C)[nH]c(=O)[nH]c3=O)C2)c1C (centres undefined)	nt	-3.3%	nt	nt	nt	4.6%
O=C(Nc1ccccc1)Nc1ncc([N+](=O)[O-])s1	?	-9.7%	3.9%	-87.3*	?	-0.9%
O=C(CCl)NNC(=O)c1c(O)c2ccccc2[nH]c1=O	?	-11.6%	19.9%	-101.9*	12.5	?
C/C(CC(=O)Nc1ccc(Cl)c(C(F)(F)F)c1)=N\NC(=O)c1cnccn1	-2.5%	2.0%	?	-71.7*	2.5	-0.5%
COc1ccccc1NC(=O)CN1C(=O)C(C)(C)c2ccccc21	nt	1.4%	nt	nt	nt	-2.1%
O=S(=O)(Nc1cc(Cl)ccc1-n1cncn1)c1cc(Br)ccc1Br	-9.1%	1.7%	?	-54.2*	-5.8	-8.4%
NS(=O)(=O)c1ccc(CCNC(=O)COc2ccc3c4c(c(=O)oc3c2)CCC4)cc1	-2.2%	-8.4%	-3.1%	6.4	-16.6	2.6%
Cc1ccc(-c2[nH]ncc2CNCc2ccccc2)cc1	nt	nt	nt	nt	0.2	3.1%
COCCCNC(=O)c1ccc(-c2nc(CS(=O)(=O)c3ccc(C)cc3)c(C)o2)cc1	nt	-9.0%	nt	nt	nt	-14.8%
COc1ccc(C(=O)/C=C/c2ccc(OC)c(COc3ccccc3F)c2)cc1	?	1.8%	4.4%	-89.7*	16.1	?
C[C@H]1c2cccc(O)c2C(=O)C2C(=O)C3(O)C(=O)C(C(N)=O)C(=O)[C@@H](N(C)C)[C@@H]3[C@@H](O)[C@@H]21 (some centres undefined)	6.31µM*	2.6%	-3.9%	10.3	-1.4	0.7%
CCCCNC1=CC(=O)C(=O)c2ccccc21	-40.4%	3.3%	6.6%	20.0	2.9	-14.0%
CC1=C(C(=O)N2CCCCCC2)CC(CC(=O)NC2CCCCC2)C(=O)N1Cc1ccc(C(C)(C)C)cc1 (centres undefined)	nt	nt	nt	-73.0*	nt	-11.4%
COc1ccc(C2=NN(C(=O)c3ccco3)C(c3cc4ccccc4nc3Cl)C2)cc1 (centres undefined)	-1.6%	-20.0%	-1.6%	10.0	-8.9	-4.1%
CCOc1ccccc1NC(=O)CSc1ccc2nc(-c3ccccc3)cn2n1	nt	-3.4%	nt	nt	nt	-6.2%
CN(Cc1ccc(F)cc1)C(=O)c1cccc(S(=O)(=O)N2CCN(c3ccc(F)cc3)CC2)c1	?	-4.4%	6.9%	-57.8*	4.0	3.9%
Cc1ccc(C(C)C)c(OCCCCN2CCNCC2)c1	?	6.4%	10.8%	-58.5*	6.9	-1.9%
CCOc1ccc(-c2cc(C(=O)NCCCN3CCN(CC)CC3)c3ccccc3n2)cc1	?	-3.1%	?	-71.2*	-20.9	-0.7%
CCN1CCN(CC(=O)N2N=C(c3cccs3)CC2c2ccc(OC)c(OC)c2)C(=O)C1=O (centres undefined)	-2.2%	4.5%	-5.3%	-8.9	22.1	1.0%
